Here are results for eleven compounds from PubChem BioAssay (EPA / NIEHS).

Records with an inconclusive call do not appear. Calls of active or inactive are those of the source. The calls were made as follows, unless noted: active = hit-call score of the fitted dose curve at least 0.9, where 1 is the maximum; inactive = score below 0.9.

As a reminder, the AC50 is the concentration giving half of the maximal activity seen.

Assay [1] is described as follows: BSK_SAg_PBMCCytotoxicity: PBMC Cytotoxicity Assessment in the BioMAP Diversity Plus: SAg Assay (AID 2283093).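 Also: PBMC viability measured as Alamar Blue reduction fluorescence at 546/580 nm; fitted both ways against DMSO so a hit may be loss or gain of signal.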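 As to AC50: PBMC superantigen activated with SEB plus TSST-1 one hour after compound addition.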 As to conditions: primary human HUVEC with PBMC. A digest of the protocol: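 Human umbilical vein endothelial cells co-cultured with PBMC; PBMC (75,000/well) pre-treated with compound 1 h, then activated with SEB and TSST-1 (20 ng/mL final each) for 90 h. Alamar Blue added 6 h, fluorescence 546/580 nm; bidirectional fit versus DMSO.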

Read-out in assay [2]: Interleukin-8 (IL8), CXCL8 (gene 3576)
Briefly: BSK_SAg_IL8: BioMAP Diversity Plus: SAg Assay for Interleukin-8 (IL8) Biomarker Activity (AID 2283094). The following applies: primary human HUVEC with PBMC; actives raise or lower the signal. A digest of the protocol: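 Human umbilical vein endothelial cells co-cultured with peripheral blood mononuclear cells; IL-8 measured by ELISA 24 h after chemical dosing. Bidirectional concentration-response fitting used DMSO as negative control and activity baseline.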

Assay [3] in a line: BSK_SAg_Proliferation: Cell Proliferation Assessment in the BioMAP Diversity Plus: SAg Assay (AID 2283095).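 Also: relative cell number as total protein by SRB absorbance in sub-confluent culture.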 As to conditions: primary human HUVEC with PBMC. A digest of the protocol:
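Human umbilical vein endothelial cells co-cultured with peripheral blood mononuclear cells; total protein measured by sulforhodamine B staining (0.1% SRB after 10% TCA fixation), absorbance at 560 nm, at 96 h. Bidirectional fit against DMSO baseline.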

Assay [4] in a line: BSK_SAg_SRB: Viability Assessment in the BioMAP Diversity Plus: SAg Assay (AID 2283096).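 Also: cells read one day after compound addition; hits may be either gain or loss of signal compared with DMSO.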 The following applies: primary human HUVEC with PBMC. Summed up: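 Endothelial/PBMC primary human co-culture; compound 24 h; fix 10% TCA, stain 0.1% SRB, A560; protein content as cytotoxicity proxy; bidirectional curve fit, DMSO = baseline.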
Assay [5] has as its target human CYP2A6, CYP2A6 (gene 1548) (UniProt P11509). Briefly: NVS_ADME_hCYP2A6: NovaScreen (NVS) CYP450-related Enzyme Activity (ADME) Assay for human CYP2A6 (AID 2283099; active = hit-call score of the fitted dose curve at least 0.9, where 1 is the maximum). Summed up: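 Recombinant human CYP2A6 expressed in insect cells, cell-free; fluorogenic substrate turnover read by fluorescence intensity 0.5 h after dosing. Primary screen 10 uM in duplicate, then concentration-response up to 20 uM; acetonitrile as negative control.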

Assay [6] addresses human CYP1A1, CYP1A1 (gene 1543) (UniProt P04798). Briefly: NVS_ADME_hCYP1A1: NovaScreen (NVS) CYP450-related Enzyme Activity (ADME) Assay for human CYP1A1 (AID 2283100; active = hit-call score of the fitted dose curve at least 0.9, where 1 is the maximum). Summed up:
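Recombinant CYP1A1 with a fluorogenic substrate, cell-free, read 1 h after dosing; acetonitrile as negative control. Single-concentration screen at 10 uM in duplicate, then concentration-response up to 20 uM for chemicals meeting ~30% inhibition threshold.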

The target in assay [7] is human CYP1A2, CYP1A2 (gene 1544) (UniProt P05177). Nature of the assay: NVS_ADME_hCYP1A2: NovaScreen (NVS) CYP450-related Enzyme Activity (ADME) Assay for human CYP1A2 (AID 2283102; active = hit-call score of the fitted dose curve at least 0.9, where 1 is the maximum;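 as to AC50: potency for inhibition since loss of fluorescence marks reduced CYP1A2 activity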). A digest of the protocol:
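Recombinant human CYP1A2 from insect cells, cell-free, fluorogenic substrate; read 0.5 h after dosing with loss of fluorescence signal indicating inhibition. Primary screen in duplicate at 10 uM, acetonitrile as negative control.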

Assay [8] addresses human CYP2D6, CYP2D6 (gene 1565) (UniProt P10635). Briefly: NVS_ADME_hCYP2D6: NovaScreen (NVS) CYP450-related Enzyme Activity (ADME) Assay for human CYP2D6 (AID 2283107; active = hit-call score of the fitted dose curve at least 0.9, where 1 is the maximum). Summed up:
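Cell-free assay using recombinant human CYP2D6 expressed in insect cells, with a fluorogenic substrate read after 1 h. Primary screen in duplicate at 10 uM; actives followed up in concentration series. Loss of signal fitted relative to acetonitrile.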

Sequence of human CYP1A1, CYP1A1 (gene 1543) (P04798 whole entry, looked up): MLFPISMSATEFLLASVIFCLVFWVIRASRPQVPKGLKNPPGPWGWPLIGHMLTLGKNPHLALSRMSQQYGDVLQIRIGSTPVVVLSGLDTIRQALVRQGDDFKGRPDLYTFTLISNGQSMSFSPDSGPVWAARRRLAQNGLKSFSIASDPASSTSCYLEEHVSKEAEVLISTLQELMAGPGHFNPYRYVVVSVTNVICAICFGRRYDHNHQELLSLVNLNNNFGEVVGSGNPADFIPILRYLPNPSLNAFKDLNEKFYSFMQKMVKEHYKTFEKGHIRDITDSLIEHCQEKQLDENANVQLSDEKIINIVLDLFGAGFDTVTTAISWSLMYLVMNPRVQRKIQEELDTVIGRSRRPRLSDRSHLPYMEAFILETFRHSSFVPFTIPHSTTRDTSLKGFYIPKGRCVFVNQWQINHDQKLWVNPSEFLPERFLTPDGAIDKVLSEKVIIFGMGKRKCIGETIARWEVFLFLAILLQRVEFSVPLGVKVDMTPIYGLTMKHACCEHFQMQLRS
Sequence of human CYP2D6, CYP2D6 (gene 1565) (P10635 whole entry, looked up): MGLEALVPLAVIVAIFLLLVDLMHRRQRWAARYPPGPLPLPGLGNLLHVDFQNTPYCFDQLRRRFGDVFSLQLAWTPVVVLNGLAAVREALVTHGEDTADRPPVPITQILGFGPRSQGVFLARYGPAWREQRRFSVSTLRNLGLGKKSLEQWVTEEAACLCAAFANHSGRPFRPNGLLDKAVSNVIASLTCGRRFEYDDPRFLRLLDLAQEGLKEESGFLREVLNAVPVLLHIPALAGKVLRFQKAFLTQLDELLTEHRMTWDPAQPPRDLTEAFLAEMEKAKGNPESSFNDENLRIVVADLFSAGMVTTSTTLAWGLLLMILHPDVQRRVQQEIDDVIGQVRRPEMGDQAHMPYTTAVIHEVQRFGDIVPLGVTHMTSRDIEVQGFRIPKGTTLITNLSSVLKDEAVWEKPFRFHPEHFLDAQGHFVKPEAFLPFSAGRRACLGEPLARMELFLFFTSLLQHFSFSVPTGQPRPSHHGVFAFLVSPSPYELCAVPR
Sequence of human CYP1A2, CYP1A2 (gene 1544) (P05177 whole entry, looked up): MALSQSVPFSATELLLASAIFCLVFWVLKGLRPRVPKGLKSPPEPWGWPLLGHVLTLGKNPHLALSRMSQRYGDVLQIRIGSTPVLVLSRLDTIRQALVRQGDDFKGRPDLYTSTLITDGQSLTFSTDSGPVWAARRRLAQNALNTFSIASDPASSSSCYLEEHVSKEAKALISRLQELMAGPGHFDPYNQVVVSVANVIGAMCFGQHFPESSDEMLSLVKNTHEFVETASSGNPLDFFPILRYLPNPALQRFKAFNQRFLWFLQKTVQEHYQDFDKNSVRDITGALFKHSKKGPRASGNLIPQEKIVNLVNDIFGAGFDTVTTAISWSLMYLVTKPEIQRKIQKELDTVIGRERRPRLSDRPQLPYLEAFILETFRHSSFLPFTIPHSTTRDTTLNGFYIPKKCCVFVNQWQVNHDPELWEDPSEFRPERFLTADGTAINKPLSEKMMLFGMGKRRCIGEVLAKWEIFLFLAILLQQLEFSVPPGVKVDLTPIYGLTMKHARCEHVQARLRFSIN
Sequence of human CYP2A6, CYP2A6 (gene 1548) (P11509 whole entry, looked up): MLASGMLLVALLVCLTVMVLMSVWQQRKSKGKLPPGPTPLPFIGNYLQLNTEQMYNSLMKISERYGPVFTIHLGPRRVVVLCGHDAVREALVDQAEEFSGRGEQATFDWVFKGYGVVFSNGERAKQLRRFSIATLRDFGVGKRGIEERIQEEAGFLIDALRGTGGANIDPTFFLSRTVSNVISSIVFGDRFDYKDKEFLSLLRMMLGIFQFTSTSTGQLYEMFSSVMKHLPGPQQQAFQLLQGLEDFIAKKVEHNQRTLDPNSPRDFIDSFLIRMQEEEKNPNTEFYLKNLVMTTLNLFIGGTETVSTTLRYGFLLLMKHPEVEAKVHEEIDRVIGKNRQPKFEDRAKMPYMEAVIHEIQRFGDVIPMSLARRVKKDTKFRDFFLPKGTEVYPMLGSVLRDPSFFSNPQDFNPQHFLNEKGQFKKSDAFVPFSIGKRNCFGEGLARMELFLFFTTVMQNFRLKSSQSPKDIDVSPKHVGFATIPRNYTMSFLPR

As to `Clc1ccccc1C(c1ccccc1)(c1ccccc1)n1ccnc1`, the AC50 is 33.1 µM (active) in assay [1]; 11.6 µM (active) in assay [2]; 9.32 µM (active) in assay [3]; 24.4 µM (active) in assay [4]; 2.68 µM (active) in assay [6]; 3.72 µM (active) in assay [8]. Moreover, the compound was classed as inactive in assay [5] and in assay [7].
On to `Clc1cc(Cl)c2c(c1)N=C1CCCCCN1C2`, for which the result in assay [1], in assay [2], in assay [3] and in assay [4] was inactive. The AC50 in assay [6] was 0.764 µM (active); in assay [7], 2.34 µM (active); in assay [8], 2.71 µM (active).
Take `Oc1ccccc1`: the outcome in assay [1], in assay [2], in assay [3], in assay [4] and in assay [5] was inactive.
For `CCCCCCCCCCCCO`, the AC50 in assay [1] is 35.1 µM (active); in assay [2], 19.8 µM (active); in assay [4], 31.3 µM (active).
Turning to `c1ccc(C[n+]2cccc3ccccc32)cc1`, the result in assay [1], in assay [2], in assay [3] and in assay [4] was inactive. Also, the AC50 in assay [8] is 7.84 µM (active).
`CCCCCCCCCC(=O)O`: the outcome in assay [1], in assay [2], in assay [3] and in assay [4] was inactive.
For the compound `Cc1ccc2oc(CN(Cc3ccccc3)C(=O)Nc3c(F)cc(F)cc3F)c(-c3ccc(Cl)cc3)c2c1`, the outcome in assay [1], in assay [2] and in assay [4] was inactive. For the same compound, in assay [3], the AC50 was 6.03 µM (active).
Turning to `CN1C(=O)N(c2ccccc2Br)Cc2cnc(Nc3ccc4c(c3)OCC(CO)O4)nc21` (stereo not drawn), the AC50 in assay [1] was 1.87 µM (active); in assay [2], 1.62 µM (active); in assay [4], 2.23 µM (active).
On to `O=C1c2ccccc2C(=O)N1CCc1noc(-c2ccc(CN3CCCCCC3)s2)n1`, for which the result in assay [1], in assay [2], in assay [3] and in assay [4] was inactive. The AC50 is 4.62 µM (active) in assay [6] and 6.57 µM (active) in assay [8].
Take `O=C=NCCCCCCN=C=O`: the result in assay [1], in assay [2] and in assay [4] was inactive. Also, in assay [3], the AC50 was 15.8 µM (active).
`CCCCCCCCN(C)CCCCCCCC`: the outcome in assay [1], in assay [2], in assay [3] and in assay [4] was inactive.
